Screening data (PubChem BioAssay)
An excerpt weighted towards active compounds, which were near 6.1% of everything screened.
D1 potentiator: potentiators of human D1 dopamine receptor; P21728; HEK293 TREx D1 cells, calcium flux, dopamine EC20 potentiation; potentiation, % at 10 µM; actives 0.036% (n = 360,000); AID 504651; in the data active means potentiation above about 30%; further: 0% is about no effect
Target sequence (P21728 whole entry, looked up): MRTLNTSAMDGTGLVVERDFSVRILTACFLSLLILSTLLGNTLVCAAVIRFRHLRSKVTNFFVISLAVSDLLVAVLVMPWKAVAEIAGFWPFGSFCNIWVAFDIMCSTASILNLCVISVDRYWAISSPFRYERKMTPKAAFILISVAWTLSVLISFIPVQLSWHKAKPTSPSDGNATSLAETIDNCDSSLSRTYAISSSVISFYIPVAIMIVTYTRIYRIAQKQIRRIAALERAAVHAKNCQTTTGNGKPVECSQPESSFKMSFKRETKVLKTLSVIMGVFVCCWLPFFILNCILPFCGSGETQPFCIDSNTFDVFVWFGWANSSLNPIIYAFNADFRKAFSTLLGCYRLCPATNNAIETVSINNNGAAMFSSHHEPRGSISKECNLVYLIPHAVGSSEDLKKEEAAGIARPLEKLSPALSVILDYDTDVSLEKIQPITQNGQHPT
D1 agonist: human D1 receptor agonism. P21728. HEK293 T-REx D1 cells, calcium flux, agonist mode. activation, % at 2 µM. actives 1% (n = 360,000). AID 504660; in the data active means activation above about 30%; further: 0% is about no effect
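Inducible HEK293 T-REx D1 cells, force-coupled to calcium signalling, were plated at 4000 cells/well with tetracycline and held overnight at 30 C. After no-wash calcium dye loading, compound-evoked calcium rise over 180 s flagged agonists.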
D1 antagonist: blocks dopamine activation of the human D1 receptor | actives 3.2% (n = 360,000) | activity change, negative = inhibition, % at 10 µM | HEK293 TREx D1 cells, calcium flux, dopamine EC80; active compounds read low | AID 504652; in the data active means activity change below about -30%; further: on the % scale 0 is the no-effect control and ±100 the full control effect
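Calcium flux readout: force-coupled, inducible Hek293 Trex D1 line, cells induced overnight at 30 C with tetracycline, dye-loaded 30–90 min at RT. Antagonism scored against EC80 dopamine challenge given 180 s after compound.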
DRD3 agonist: activates the human D3 dopamine receptor; P35462; D3R DiscoveRx beta-arrestin cells, luminescence, 90 min; max activation, %; actives 0.58% (n = 410,000); in the data active means max activation above about 30%; further: 0% is about no effect
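Agonist mode: compounds and dopamine controls were applied to plated cells for 90 min at 37 degrees C after an overnight attachment at 1500 cells/well. Luminescent read-out followed 30 - 60 minutes at room temperature with DiscoveRx detection reagent.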
DRD3 antagonist: blocks the human D3 dopamine receptor; D3R cells, DiscoveRx beta-arrestin luminescence, antagonist mode; active compounds read low; max response, negative = inhibition, %; actives 2.5% (n = 360,000); AID 652054; in the data active means max response below about -50%; inconclusive means no clear call, values can overlap the other calls; further: on the % scale 0 is the no-effect control and ±100 the full control effect
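Cells plated overnight at 1500 cells/well, then exposed to library compounds with dopamine controls for 90 minutes at 37 degrees C. DiscoveRx reagent added for 30–60 minutes at room temperature; luminescence read, quantitative HTS format.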
* marks the source's active call; other numbers are inactive results; ? = inconclusive; . = not tested or not shown.

SMILES	D1 potentiator	D1 agonist	D1 antagonist	DRD3 agonist	DRD3 antagonist
COc1ccc(-c2sc3ccccc3c2-c2ccc(OCCN(C)C)cc2)cc1	.	.	.	-48	-25
S=C(NCCCc1ccccc1)NC1CCCCC1	-5	32*	-1	-17	?
CCc1ccc(-n2c(=O)c3c4c(sc3n(CC(=O)c3ccc(F)cc3)c2=O)CCC4)cc1	-2	2	-30	-15	.
CNCC[C@H](Oc1cccc2ccccc12)c1cccs1	-1	61*	-27	-15	0
O=[N+]([O-])c1cc2c(cc1/C=N/n1c(-c3ccccn3)n[nH]c1=S)OCO2	0	2	-17	-3	-50*
CCOc1ccc(N2CC(C(=O)N3CCCCCC3)CC2=O)cc1 (stereo unspecified)	4	0	2	-14	-15
NC(=O)[C@H](Cc1cc2ccccc2s1)NC(=O)[C@@H]1CC2(CC(c3cccc(NC(=O)[C@@H]4CCC(=O)N4)c3)=NO2)CN1C(=O)/C=C/Sc1ccccc1 (stereo partly specified)	0	1	-24	-11	2
Cc1cc2c(s1)c1cnn(Cc3cccc(C(F)(F)F)c3)c(=O)c1n2C	-6	7	-4	.	.
CCOc1ccc2nc(N(CCN(C)C)C(=O)c3cc4ccccc4cc3OC)sc2c1	-5	5	2	-6	?
CC1CCCCN1C(=O)c1cccc(NC2=C(Cl)C(=O)N(Cc3ccccc3)C2=O)c1 (stereo unspecified)	-3	7	5	-1	-2
COC(=O)Cc1c(C)c2ccc3c(c2oc1=O)CN(Cc1ccc(Cl)cc1)CO3	-1	7	-1	-4	.
CCOC(=O)N1CCC2(CC1)OC(=O)C(C)=C2C(=O)NCc1cccc(F)c1	0	-2	9	-7	.
Cc1ccc2cccc(OC(=O)c3ccc4c(c3)OCCO4)c2n1	-5	3	-7	2	-50*
O=C(NCCCc1nc2ccccc2n1Cc1cccc(Cl)c1)c1ccco1	-1	2	17	-17	.
CC(NC(=O)C1CCCC1)c1ccc(Br)cc1 (stereo unspecified)	4	5	-3	20	-17
COc1ccc(-c2nc(SCC(=O)c3ccc(OC)c(Br)c3)n[nH]2)cc1	2	0	1	-23	.
CCCOP(=O)(c1ccc(N(C)C)cc1)C(O)c1cccnc1 (stereo unspecified)	-2	-1	7	30*	-8
CCOC1=C2[C@H](c3ccccc3)N(S(=O)(=O)c3ccc(C)cc3)[C@H](C(C)C)[C@H]2n2c(=O)n(-c3ccccc3)c(=O)n2C1	.	.	.	-11	-55*
CCOc1ccc(NC(=O)[C@@H](c2ccccc2)N2Cc3ccccc3C2=O)cc1	-2	2	-7	7	.
O=C(Nc1ccccc1C(F)(F)F)c1ccc(CN2CCC(Cc3ccccc3)CC2)cc1	-4	3	-8	-17	-52*
Cc1nnc(N2C(=O)c3oc4ccccc4c(=O)c3C2c2ccc(Cl)cc2)s1 (stereo unspecified)	-4	1	5	4	.
COc1ccc(OC)c(CNS(=O)(=O)c2ccc(-c3cc(C(F)(F)F)on3)s2)c1	0	17	-12	13	.
CSc1c(C#N)c(N)nc2sc(C(=O)c3ccccc3)c(N)c12	0	37*	-11	10	-5
COc1ccccc1NC(=O)Cn1c(=O)c(CNc2ccccc2)cc2cc(OC)c(OC)cc21	-2	69*	2	-14	.
Nc1nc(C2CCOCC2)cs1	-4	2	6	-2	2
SMILES	D1 potentiator	D1 agonist	D1 antagonist	DRD3 agonist	DRD3 antagonist
Cc1ccc(S(=O)(=O)c2nnn(-c3cccc(F)c3)c2N)cc1	-1	10	-33*	1	3
Cc1ccc(C(=O)Nc2cc3cc(Cl)ccc3oc2=O)cc1	0	2	3	6	.
Cc1ccc2c(=O)cc(C(=O)Nc3nnc(CC(C)C)s3)oc2c1C	4	1	5	-15	.
COc1ccc(NS(=O)(=O)c2ccc(NC(=O)C3CC3)cc2)cc1	-12	12	-87*	15	0
CCn1c(NC(=O)C2CCCCC2)nc2ccccc21	2	1	-13	-3	0
Cc1ccc(C(C)C)c(OCCN2CCc3ccccc3C2)c1	-3	1	13	-34	-67*
O=C(COC(=O)CC1Sc2ccccc2NC1=O)NCc1ccccc1 (stereo unspecified)	-4	37*	2	-10	0
Cc1[nH]n(-c2ccc([N+](=O)[O-])cc2)c(=O)c1C=NCCN1CCN(C(=O)c2ccc(F)cc2)CC1	6	3	2	0	21
NNCCc1ccccc1	-4	2	-8	-21	-113*
CCC(C(=O)OCC(=O)Nc1ccc(SC(F)F)cc1)c1ccccc1 (stereo unspecified)	-8	10	-36*	3	-15
Cc1ccc(-c2nc3ncccc3o2)cc1NC(=O)COc1ccc(C(C)C)cc1	2	7	14	20	.
COc1ccc(NS(=O)(=O)c2ccc3c(c2)NC(=O)CCS3)cc1Cl	4	5	-39*	-2	-5
CSCC[C@H](NC(=O)c1ccc(Cl)c(S(=O)(=O)N2CCCC2)c1)c1nc2ccccc2[nH]1	1	10	25	-15	-52*
COc1ccccc1N1CCN(C(=O)c2ccc(CN3CCc4ccccc4C3)cc2)CC1	-3	0	8	-5	-67*
CC(=O)c1sc(N/N=C\c2c(O)ccc3ccccc23)nc1C	.	.	.	-10	-54*
COc1ccc(OCC(=O)Nc2cc(OC)ccc2N2CCCCC2)cc1	1	7	-2	36*	25
CCNC(=O)c1ccc(CSc2nc3ccccc3s2)cc1	-1	1	-1	9	17
Cc1cc(C)n2nc(CNC(=O)c3ccccc3Cl)nc2n1	-5	1	-4	-7	.
Cc1c(-c2nc(-c3ccccc3)no2)nnn1-c1ccc(F)c(Cl)c1	0	1	-6	18	.
COc1cc(C(=O)N2CC(=O)Nc3ccc(C)cc3C2c2ccc(F)cc2)cc(OC)c1OC (stereo unspecified)	1	14	18	-22	.
COc1cccc(CN(C)CC2CCCN(CCc3ccccc3C)C2)c1 (stereo unspecified)	-3	4	-63*	-11	-15
COc1ccc(Cl)cc1NC(=O)CSc1nc2ccccc2nc1N1CCCCC1	-2	2	-3	2	.
Cc1ccc(-c2c[n+](CC(=O)Nc3nc(-c4ccccc4)cs3)c3n2CCC3)cc1	-7	3	2	-15	6
CCN(CC)CCNC(=O)C(C)c1nn(CC)c(=O)c2ccccc12 (stereo unspecified)	3	1	-57*	3	3
O=[N+]([O-])c1ccc(C=CC=Cc2ccccc2)cc1	.	.	.	9	11
Cc1cc2c(s1)c1cnn(Cc3ccccc3F)c(=O)c1n2Cc1ccccc1F	15	3	-3	.	.
CC(C)C[C@H]1CNC(=O)C(=O)N1C[C@H](C)NC(=O)Cc1ccccc1	3	1	0	-29	-52*
